# Test results taken from ChEMBL document CHEMBL1157539, “Thousands of chemical starting points for antimalarial lead identification” (Nature, 2010).
# Assays:
# Assay type in all cases: functional
# [1] = system: Plasmodium falciparum; test: GSK_TCMDC: Inhibition of Plasmodium falciparum 3D7 in whole red blood cells, using parasite LDH activity as an index of growth. Test compounds present at 2uM
# [2] = system: Plasmodium falciparum; test: GSK_TCMDC: Inhibition of Plasmodium falciparum Dd2 in whole red blood cells, using parasite LDH activity as an index of growth. Test compounds present at 2uM
# [3] = system: HepG2; test: GSK_TCMDC: Percent inhibition of human HepG2 cell line. Test compounds present at 10uM.
Structure (SMILES),Inhibition [1] [%],Inhibition [2] [%],Inhibition [3] [%]
Cc1ccc2c(c1C)NC(=O)C21NN=C(c2ccccc2)S1 (stereo not drawn),97,65,31
CCNC(=O)NC1CCN(Cc2c(-c3cccs3)nc3ccccc3c2C(=O)N[C@@H](C)C2CCCCC2)CC1,95,96,0
COc1ccc(CNc2nccc3ccc(-c4ccc5nccn5c4)cc23)cc1.O=C(O)C(F)(F)F,95,47,17
Cc1cccc2nc(-c3cccc(-c4cccc(CNCCNC(=O)c5ccnn5C)c4)c3)[nH]c12.O=C(O)C(F)(F)F,100,71,26
CN1CCN(CC(=O)Nc2cccc(-c3ccc(-c4nc5cc(F)ccc5[nH]4)cc3)c2)CC1,100,98,20
O.O=C1C([N+](=O)[O-])=C(O)c2c(F)cccc21,95,13,9
CCc1ccc(-c2cnc(N)c3cc(-c4ccnc(N)n4)ccc23)cc1,92,70,37
Cc1ccc(F)c(OCC2CCN(c3ncc(C(=O)NC4CC4)cc3Cl)CC2)c1,96,95,9
CCNC(=O)Nc1cccc(-c2ccc(-c3nc4cccc(C)c4[nH]3)s2)c1,96,20,32
Cn1nc(-c2ccc(S(=O)(=O)N3CCC(CCN4CCC(c5c[nH]c6ccccc56)CC4)CC3)s2)cc1C(F)(F)F,94,22,40
Cc1[nH]c(C)c(-c2ccc(OCc3ccccc3)cc2)c(=O)c1Br,97,96,19
